In the library only some 1.8% were active in any assay of this set; here they are far more common.
IkB sig inh: IkB Signaling; ABC-DLBCL IkBa-CBG/CBR dual luciferase ratio, 4 h; response scale: scaled: untreated 0%, proteasome inhibitor 100%; Potency, µM (highest dose often 57.1 µM), without a hit: at the highest dose IkBa stabilization activation; actives 0.04% (n = 110,000); active = well fitted curve in the direction sought with a large enough effect in the signal ratio, not every such curve was filed as active; inconclusive = small, poorly fitted or top-dose-only effect, or a change in a side signal; the % refers to the signal ratio;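 note: the direction sought is a rising ratio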
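Curves were fitted separately to fusion (green), unfused (red) and ratio luminescence, then classed by r2, magnitude and activity. Cells: OCI-Ly3, 4 h compound plus doxycycline at 37C; 10 uM MG-132 defined full response.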
Peg3 imprint: qHTS Assay for Compounds that Induce Erasure of Genomic Imprints; actives 0.02% (n = 110,000); mouse ES Peg3-LacZ reporter, beta-gal luminescence, 40 h; Potency, µM (series often up to 60.7 µM), for the others: top-dose activity change, positive = activation, hits mostly activators; AID 1948, 2009
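Each well holds 300 Peg3LacZ-Neo (maternal) female ES cells incubated 40 h at 37C, 5% CO2. LacZ is measured by BetaGlo luminescence, with AC50 and maximum efficacy derived from dose-response curves.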
p53ts 39C tox: qHTS Screen for Compounds that Selectively Target Cancer Cells with p53 Mutations: Cytotoxicity of p53ts Cells at the Nonpermissive Temperature | actives 1.5% (n = 130,000) | H1299-p53A138V viability at 39C, ATP luminescence, 24 h | AID 902, 2007 | Potency, µM (series often up to 46.1 µM), for inactives: top-dose activity change, negative = cell killing, actives largely listed as cytotoxic; note: % is set by controls: 0 for no effect and ±100 for the full control effect; nearly all actives have a fitted effect of over 55% in size
p53ts 32C tox: qHTS Screen for Compounds that Selectively Target Cancer Cells with p53 Mutations: Cytotoxicity of p53ts Cells at the Permissive Temperature | H1299-p53A138V at 32C, ATP luminescence viability, 24 h | Potency, µM (doses to about 46.1 µM), without a hit: at the top dose activity change, negative = cytotoxicity, usual class: cytotoxic | actives 0.93% (n = 130,000) | AID 924, 2007;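 note: 0% = DMSO and -100% = full killing by reference compound; nearly all actives have a fitted effect of over 55% in size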
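Cells: H1299 p53ts (A138V), 600/well, pre-incubated 16–30 h at 37C. Cpd up to 46 uM, 24 h, 32C. Readout: ATPlite luminescence, 20 min RT. Normalization: DMSO vs tamoxifen 100 uM. AC50 by Hill equation.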
The depositor's hits bear a star; ? = inconclusive; · = no result given; ! = not confirmed by another sample; [ ] = remark or other dose. Unless noted, calls come from the whole dose curve; as a rule, active = well fitted curve in the direction sought with a large enough effect; inconclusive = small, poorly fitted or top-dose-only effect, or another doubt; inactive = no such curve, though single readings can be large; an effect the other way counts as inactive or inconclusive. Potency is the fitted concentration of half-maximal effect.

SMILES | IkB sig inh | Peg3 imprint | p53ts 39C tox | p53ts 32C tox
COc1ccccc1C(=O)Oc1c(Sc2ccccc2)c(C)nn1-c1ccccc1 | ? | -6.4%[10.9 µM] | -22.2% | 15.8µM*
COc1ccccc1CNC(=O)CCn1nc(C)c2c(C)n(-c3ccccc3)nc2c1=O | 2.4% | 27.1%[10.9 µM] | 2.6% | 6.9%
O=S(=O)(NCc1ccc(F)cc1)c1ccc2[nH]c3c(c2c1)CCCC3 | · | · | · | 9.1%
COCCCNC(=O)Cn1c(=O)n(-c2ccc(Cl)cc2)c(=O)c2c3c(sc21)CCCCC3 | -2.3% | -15.1%[10.9 µM] | 3.5% | 8.9%
CCOc1ccc(-c2nc(SCC(=O)Nc3ccc4c(c3)OCCO4)c(-c3ccc(F)cc3)[nH]2)cc1 | ? | -11.8%[10.9 µM] | 15.8µM* | -29.4%
CCNC(=O)[C@@H]1CCCN1C(=O)[C@H](CCCN=C(N)N)NC(=O)[C@H](CC(C)C)NC(=O)[C@@H](CC(C)C)NC(=O)[C@H](Cc1ccc(O)cc1)NC(=O)[C@H](CO)NC(=O)[C@H](Cc1c[nH]c2ccccc12)NC(=O)[C@H](Cc1cnc[nH]1)NC(=O)[C@@H]1CCC(=O)N1 | · | · | 0.3% | 3.5%
CCc1ccc(NC(=O)c2cc3ccccn3n2)cc1 | 11.7% | -21.9%[10.9 µM] | 3.16µM* | 6.31µM*
CCCOc1ccc(-c2nc3ccccc3c(=O)o2)cc1 | 63.3% | -46.1%[10.9 µM] | 5.01µM* | 10µM*
O=C(c1ccco1)N1CCN(C(=O)C(Cc2ccccc2)NS(=O)(=O)c2cccs2)CC1 (stereo not given) | 3.2% | 3.16µM* | 2.7% | 6.0%
O=C(COc1ccccc1Cl)Nc1ccc(Cl)cn1 | -2.3% | -51.1% | 15.8µM* | 12.6µM*
O=[N+]([O-])c1ccc(C2=Nn3c(nnc3-c3ccc(Cl)cc3)SC2)o1 | 16.4%[11.4 µM] | -18.7%[10.9 µM] | 7.6%[9.22 µM] | -7.0%[9.22 µM]
c1ccc(Nc2nc(-c3cccs3)cs2)nc1 | ? | -88.3% | ? | 12.6µM*
COc1cccc(-c2oc3ccc(C)cc3c(=O)c2O)c1 | ? | -11.5%[10.9 µM] | 10µM* | ?
COc1cccc(NC(=O)CSc2nnc(NC(=O)NC3CCCCC3)s2)c1 | ? | ? | 12.6µM* | 11.2µM*
N#C/C(=C\c1c[nH]c2ccccc12)C(=O)c1ccc(O)c(O)c1 | ? | -13.0% | ? | ?
COc1ccc(CNc2ncnc3c2cnn3-c2ccc(C)c(C)c2)cc1 | -0.9% | -12.1%[10.9 µM] | -25.3% | -3.7%
O=S(=O)(c1cccc(Cl)c1)N1CCCC1 | 1.3% | -5.5% | 1.9% | 10.1%
COc1ccc([C@@H](C)c2cc3c(cc2O)OCO3)cc1 | 0.5%[11.4 µM] | -8.9%[10.9 µM] | 8.4%[9.22 µM] | 6.3%[9.22 µM]
CCn1nnc(NC(=O)c2ccc(C(C)(C)C)cc2)n1 | -1.7% | · | 5.01µM* | 2.51µM*
COc1cc(NC(=O)CCc2c(C)nc3c(-c4ccc(F)cc4)c(C)nn3c2C)cc(OC)c1OC | -1.5% | -3.7%[10.9 µM] | -5.1% | -6.9%
Cc1ccc(N=c2oc3cc(O)ccc3cc2C(N)=O)cc1 | ? | -26.3% | 7.94µM* | ?
COc1ccc2nc(NC(=O)c3nc(S(=O)(=O)Cc4ccccc4)ncc3Cl)sc2c1 | ? | -43.7%[10.9 µM] | 5.01µM* | 12.6µM*
COc1cccc2sc(Nc3nnc(-c4cccs4)o3)nc12 | ? | -92.0% | 12.6µM* | ?
CCCC[C@]1(C2CCCC2)Cc2cc(OCC(=O)O)c(Cl)c(Cl)c2C1=O | 3.4% | · | -0.6% | 14.3%
COc1ccc2c(c1OC)C(=O)N1c3ccccc3COC21 (stereo not given) | 1.6% | -47.5% | 15.8µM* | 12.6µM*
SMILES | IkB sig inh | Peg3 imprint | p53ts 39C tox | p53ts 32C tox
CN(C)S(=O)(=O)c1ccc(NC(=O)c2ccccn2)cc1 | 2.1% | 21.9% | 10µM* | 12.6µM*
O=C(CSc1nc2scc(-c3ccco3)c2c(=O)n1-c1ccccc1)NCC1CCCO1 (stereo not given) | 7.94µM* | -40.3% | 8.8% | 2.8%
Cc1ccccc1Nc1c(-c2ccc(N3CCOCC3)cc2)nc2ccccn12 | ? | -10.4%[10.9 µM] | 1µM* | 1µM*
CC(=O)Nc1cccc(NC(=O)CSc2ccc(-c3sc(-c4ccccc4)nc3C)nn2)c1 | ? | -19.8%[10.9 µM] | 7.94µM* | 14.3%
CCCN1C=CC(=C2C(=O)c3ccccc3C2=O)C=C1 | ? | -95.8% | 0.316µM* | 0.199µM*
COc1cccc(-c2cc(N(C)Cc3ccco3)ncn2)c1 | -0.8%[11.4 µM] | -83.6% | 12.6µM* | ?
Fc1ccc(Nc2nc3nonc3nc2Nc2cccc(C(F)(F)F)c2)cc1 | ? | -24.5%[10.9 µM] | 12.6µM* | ?
COc1ccc(CNC(=O)CCCc2cn(C)c3ccccc23)c(OC)c1 | ? | -16.4%[10.9 µM] | -18.0% | -2.3%
CCCCC(=O)Nc1ccc2c(c1)nc1n2CCSC1 | -3.2% | -15.4% | ? | ?
CC(=O)n1nc(-c2ccco2)nc1SCc1ccccc1 | 7.1% | 0.9% | ? | 12.6µM*
Cc1ccc(CSc2ncc(Cl)c(C(=O)NCc3ccccc3)n2)cc1 | -0.2% | -11.1%[10.9 µM] | -21.0% | -7.9%
NC(=O)c1ncn([C@@H]2O[C@@H](CO)[C@@H](O)[C@H]2O)n1 | 8.1% | · | · | ·
N#Cc1cnc(Nc2nc3ccccc3o2)nc1-c1ccccc1 | -5.6% | -8.1% | 5.8% | 5.8%
Cc1cccc(-n2c(=O)c3ccccc3n(Cc3ccccc3)c2=O)c1 | 3.6% | 3.7%[10.9 µM] | -16.4% | 1.3%
CC(=O)c1cccc(NC(=O)Nc2ccc3c(c2)N(C)C(=O)CS3)c1 | ? | -14.0% | 20µM* | ?
Cc1ccc2nc(Cl)c3cc(C(=O)NCCCN(C)Cc4ccccc4)sc3c2c1 | ? | -9.2%[10.9 µM] | 12.6µM* | ?
COc1ccccc1C(=O)Nc1ccc(OCc2cc(=O)n3cccc(C)c3n2)cc1 | -0.8% | 3.9%[10.9 µM] | 5.9% | 9.4%
Cc1ccc(NC(=O)Nc2cccc(C)n2)cc1 | 11.8% | -18.3%[10.9 µM] | 15.8µM* | 12.6µM*
CCc1ccc(-c2cn3nc(CC)sc3n2)cc1 | 73.1% | -12.4%[10.9 µM] | 6.31µM* | 12.6µM*
O=C(Nc1ccc2nc(-c3cccs3)[nH]c2c1)c1ccco1 | 1.5% | -24.4% | 12.6µM* | ?
CCN(CC)C(C)CN1c2ccccc2Sc2ccccc21 (stereo not given) | · | -27.9% | 25.1µM* | -18.8%
COC(=O)c1sccc1S(=O)(=O)N(CC(=O)Nc1c(C)cccc1C)c1ccc(C)c(C)c1 | ? | 4.2%[10.9 µM] | -9.5% | 6.6%
Cc1ccc(Nc2c3c(nc4ccccc24)CCC3)cc1F | ? | -12.7%[10.9 µM] | -25.4% | -10.3%
O=C(c1cc2ccc3cccnc3c2[nH]1)N1CCN(c2cccc(Cl)c2)CC1 | 9.7% | 23.6%[10.9 µM] | 44.5% | 6.1%
c1cc2c(cc1-c1cnc3n1CCC3)OCCO2 | ? | -5.7% | 12.6µM* | ?
COc1ccc(/C=N/n2cc(-c3ccccc3)nc2N)cc1 | ? | -38.3% | -4.0% | 5.0%

Screening results: PubChem BioAssay, National Center for Advancing Translational Sciences (NCATS)
